Data as given in PubChem BioAssay (NCI).
This is part of a sample that, as a whole, favours compounds with a hit. Of some 83,000 tested, about 20% had one in any assay.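 Compound tested at a single concentration for 48 hours in 96-well plates; a percent growth value below 10 was scored as active.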 Activity calls are given as the source filed them.

The molecules below were run on IGROV1 ovarian (assay: NCI-60 one-dose screen, 48 h (100 = growth as untreated, 0 = no growth, -100 = all killed)). Settings: 10 µM unless noted.
Method: Growth inhibition of the IGROV1 human tumor cell line is measured as a screen for anti-cancer activity. Cells are grown in 96 well plates and exposed to the test compound for 48 hours. Compounds are tested at a single concentration, which is 10^-5 M for most compounds. The reported endpoint is percent growth (GI% or GIPRCNT), where numbers from 0 - 100% represent growth inhibition, and numbers from -100% - 0 represent cell death. For example, a value of 40 represents 60% growth inhibition. A value of 0 means no net growth occurred over the course of the experiment. A value of -40 indicates 40% of cells at the beginning of the experiment died by the end of the experiment. A value of -100 means all cells are dead at the end of the experiment.
NCI-60 Human Tumor Cell Lines Screen was performed using the standard one-dose NCI protocol, which is described in more detail at https://dtp.cancer.gov/discovery_development/nci-60/default.htm.
Compounds with GIPRCNT values below 10 were considered active. Activity score was based on GIPRCNT using the following formula: […]
Score is 0 for GIPRCNT values of 100 or above, 50 for GIPRCNT values of 0, and 100 for GIPRCNT values of -100.
In the case of `COc1ccccc1S(=O)(=O)Nc1ccc2c3c(cc(CCC(=O)NCCCCNc4cccc5c4C(=O)N(C4CCC(=O)NC4=O)C5=O)cc13)C(=O)N2C` (stereo not given), the growth is reported as -9.53% (active).
For `O=C1CCCCN1c1ccc(C2=NCCCN2)cc1`, the growth was 95.9% (inactive).
`CN1c2ccccc2S(=O)(=O)n2c(SCC(=O)Nc3nc4ccc(F)cc4s3)nnc21` was tested, and the growth was -22.6% (active).
In the case of `O=C1C=CC2(O)OC/C(=C\c3ccccc3)C(O)=C2C1=O` (stereo not given), the growth is reported as -13% (active).
With `O=C1O[C@@H](c2ccccc2Cl)[C@@H]2c3cc4c(cc3CCN12)OCO4` the growth was 94% (inactive).
In the case of `CCCOC(=O)Nc1nc2ccc(SCC)cc2s1`, the growth is reported as 89.5% (inactive).
For `N#Cc1ccc(O)c(C2=NCC(c3ccc(-c4ccccc4)cc3)O2)c1` (stereo not given), the growth was 13.7% (inactive).
For `CCOC(=O)C#Cc1c(C(=O)OCC)nnn1[C@@H]1O[C@H](COC)[C@@H](OC)[C@H]1OC`, the growth was 95.1% (inactive).
In the case of `COc1cc(C=Nc2oc(-c3ccccc3)c(-c3ccccc3)c2C#N)cc(CN2CCCC2)c1O`, the growth is reported as 92% (inactive).
In the case of `CS(=O)(=O)c1ccc(-c2nc3ccccc3n2CC(=O)N/N=C/c2ccccc2)cc1`, the growth is reported as 99.7% (inactive).
In the case of `Nc1cc(Br)cc2c1[nH]c(=O)c1ccccc12`, the growth is reported as 114% (inactive).
With `Oc1c(I)cc(I)cc1CN(Cc1ccccn1)Cc1ccccn1` the growth was 15.3% (inactive).
For `COC(=O)c1c(C)nc(C)c2c1C(=O)C=C(NCc1ccccc1)C2=O`, the growth was 66.7% (inactive).
In the case of `CNCCCNc1nc2ccccc2c2c(=O)c3cc(Cl)ccc3sc12`, the growth is reported as 33.2% (inactive).
With `NS(=O)(=O)c1ccc(C(=O)N=Nc2c(O)[nH]c3ccc(Cl)cc23)cc1` the growth was 98.1% (inactive).
In the case of `CCOc1ccc(NC(=O)Nc2ccc(OCC)cc2)cc1`, the growth is reported as 110% (inactive).
In the case of `COc1ccc(NC(=O)c2ccc(Nc3ncnc4c3cnn4-c3cccc(F)c3)cc2)cc1`, the growth is reported as 109% (inactive).
In the case of `COc1cc(O)c2c(=O)c3c(CC=C(C)C)cc(OC)c(O)c3oc2c1`, the growth is reported as 41.7% (inactive).
For `COc1cc2c(c(OC)c1OC)C(=O)CC(c1cccc(C(=O)Nc3ccccc3Br)c1)O2` (stereo not given), the growth was 91.6% (inactive).
In the case of `Cc1ccc(-c2nc(SCC(=O)N3CCN(c4cc5c(cc4F)c(=O)c(C(=O)O)cn5C4CC4)CC3)nc(Cl)c2C#N)cc1`, the growth is reported as 97.4% (inactive).
With `O=c1cc(-c2ccccc2)nc(SCc2nc3cc(Cl)c(Cl)cc3[nH]2)[nH]1` the growth was 101% (inactive).
With `CCCCCCCCn1ccc2cc(NC(=O)CN3CCN(c4cc(C)nc(Cl)n4)CC3)ccc21` the growth was 72.5% (inactive).
With `Cc1ccc(S(=O)(=O)OC[C@]23CCC(C)(C)C[C@H]2C2=CC[C@@H]4[C@@]5(C)CCCNC(C)(C)[C@@H]5CC[C@@]4(C)[C@]2(C)CC3)cc1` the growth was 16.9% (inactive).
`CCOC(=O)/C(=C(/C)NCC(C)C)c1cc(O)c(O)c2c(C)cc(=O)[nH]c12` was tested, and the growth was 61% (inactive).
In the case of `COc1ccc(N=C2NN=C(c3c[nH]c4ccccc34)CS2)cc1OC`, the growth is reported as -32.4% (active).
`COc1ccc(C(=O)Nc2ncc(Cc3ccc(Cl)cc3)s2)cc1` was tested, and the growth was 14.4% (inactive).
For `Cn1c(=O)[nH]c(=O)c2nc3c(nc21)-c1ccccc1C3=O`, the growth was 108% (inactive).
In the case of `CN1CCOCCN(C)Cc2ccc3ccc(cc3c2)CN(C)CCOCCN(C)Cc2ccc3ccc(cc3c2)C1`, the growth is reported as 74.8% (inactive).
For `C/C(Cc1ccc(Cl)cc1)=C(\c1ccc(OCCN2CCCCCC2)cc1)c1ccc(OC(=O)c2ccccc2)cc1`, the growth was 24.4% (inactive).
`Clc1ccc(-c2nc(C(Cl)Cl)nc3cc(-c4ccccc4)nn23)cc1` was tested, and the growth was 54.8% (inactive).
For `COc1ccc(Cl)cc1Nc1nc(C(F)(F)F)ccc1C(=O)N/N=C/c1ccc([N+](=O)[O-])cc1`, the growth was -0.273% (active).
For `O=C(Nc1ccc(Nc2ccncc2)cc1)c1ccc(Nc2ccnc3ccc([N+](=O)[O-])cc23)cc1`, the growth was 97% (inactive).
With `Nc1cc(C(=O)O)cc(-n2c(O)c(C=C3N=c4ccccc4=N3)sc2=S)c1` the growth was 86.8% (inactive).
`N=C(N)c1ccc(-c2ccc(-c3cc(Cl)cc(Cl)c3)s2)s1` was tested, and the growth was -26.7% (active).
`CCOC(=O)NC(=S)n1oc(=O)c2ccccc21` was tested, and the growth was 100% (inactive).
In the case of `O=C1c2cccnc2C(=O)c2c1c(C(=O)OCCc1ccccn1)c1ccccn21`, the growth is reported as -0.716% (active).
`Cc1ccc(OCCOCCOCCOCCOCCOc2ccc(C)n(O)c2=S)c(=S)n1O` was tested, and the growth was 15.5% (inactive).
For `CCOC(=O)c1cnn(CC(C)O)c1NC(=O)NCc1cccc(F)c1` (stereo not given), the growth was 95.5% (inactive).
In the case of `N#Cc1c(-c2ccccc2)cc(-c2ccccc2)n(CCCCC(=O)NO)c1=O`, the growth is reported as 20% (inactive).
In the case of `CCOC(=O)c1c(NC(=O)c2ccccc2)sc2c3c(ccc12)OCN(C)C3`, the growth is reported as 18.6% (inactive).
